In PMC5540273 (PLoS ONE, 2017):

Assays:
Conditions in all cases: concentration: 1 μM, replicates: in singlicate; n = 1
RIPK2 = test system: RIPK2
RIPK4 = test system: RIPK4
RIPK5 = test system: RIPK5
ROCK1 = test system: ROCK1
ROCK2 = test system: ROCK2
ROS1 = test system: ROS1
[1] = test system: RPS6KA4(Kin.Dom.1-N-terminal)
[2] = test system: RPS6KA4(Kin.Dom.2-C-terminal)
[3] = test system: RPS6KA5(Kin.Dom.1-N-terminal)
[4] = test system: RPS6KA5(Kin.Dom.2-C-terminal)
[5] = test system: T1, RSK1(Kin.Dom.1-N-terminal)
T1 construct: gene RPS6KA1

[6] = test system: T2, RSK1(Kin.Dom.2-C-terminal)
T2 construct: gene RPS6KA1

[7] = test system: T3, RSK2(Kin.Dom.1-N-terminal)
T3 construct: gene RPS6KA3

[8] = test system: T4, RSK2(Kin.Dom.2-C-terminal)
T4 construct: gene RPS6KA3

[9] = test system: T5, RSK3(Kin.Dom.1-N-terminal)
T5 construct: gene RPS6KA2

[10] = test system: T6, RSK3(Kin.Dom.2-C-terminal)
T6 construct: gene RPS6KA2

[11] = test system: T7, RSK4(Kin.Dom.1-N-terminal)
T7 construct: gene RPS6KA6

[12] = test system: T8, RSK4(Kin.Dom.2-C-terminal)
T8 construct: gene RPS6KA6

S6K1 = test system: S6K1
SBK1 = test system: SBK1
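Note: KINOMEscan kinase panel screen.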

SMILES	%Inh (RIPK2) [%]	%Inh (RIPK4) [%]	%Inh (RIPK5) [%]	%Inh (ROCK1) [%]	%Inh (ROCK2) [%]	%Inh (ROS1) [%]	%Inh [1] [%]	%Inh [2] [%]	%Inh [3] [%]	%Inh [4] [%]	%Inh [5] [%]	%Inh [6] [%]	%Inh [7] [%]	%Inh [8] [%]	%Inh [9] [%]	%Inh [10] [%]	%Inh [11] [%]	%Inh [12] [%]	%Inh (S6K1) [%]	%Inh (SBK1) [%]
Cc1nnc(-c2ccc(C)c(-c3ccc(C(=O)O)cc3)c2)o1 [GW608005]	0	9	0	0	0	0	0	0	9	0	2	2	0	2	3	0	0	2	10	4
COC(=O)c1c(-c2ccccc2)c2cc(Br)ccc2c(=O)n1Cc1ccc(S(C)(=O)=O)cc1	0	46	20	23	0	0	0	21	24	3	3	14	0	9	14	0	24	6	0	5
COc1cc2ncn(-c3cc(OCCCc4ccccc4)c(C(N)=O)s3)c2cc1OC [GSK205189]	20	0	0	0	0	13	5	0	0	0	2	10	7	2	0	0	12	18	0	0
O=C(Nc1n[nH]c2nc(-c3ccccc3)c(Br)cc12)C1CC1 [SB-708998]	5	0	0	7	0	0	4	0	28	0	0	0	7	29	0	0	18	2	0	17
COc1ccc(CNC(=O)NC2CCN(c3ccnc(Nc4ccc(F)cc4)n3)C2)cc1 (stereo not shown) [GSK1379706]	19	0	15	29	27	12	0	0	13	27	14	28	0	3	15	31	0	20	0	0
COc1cc2ncn(-c3cc(OCc4ccncc4)c(C(N)=O)s3)c2cc1OC [GSK336313]	13	22	1	0	0	28	19	0	4	4	25	0	6	0	0	0	0	0	0	24
CCC(=O)c1c(-c2ccccc2)c2cc(Cl)ccc2c(=O)n1Cc1cc(S(C)(=O)=O)n(CC(F)F)n1	2	0	18	0	0	0	0	0	0	0	2	0	5	0	0	0	13	1	0	0
Cc1nc(N(C)[C@H]2CN(C(=O)CC#N)CC[C@H]2C)c2cc[nH]c2n1	0	17	17	2	0	0	0	10	0	9	12	0	0	0	12	12	4	4	0	0
Cc1ccccc1COc1cc(-n2cnc3cc(Cl)ccc32)sc1C(N)=O [GW813349]	12	15	0	8	6	0	10	22	0	5	16	0	2	49	5	0	0	42	8	0
COc1cc(OC)cc(-c2cc3cnc(N)nc3nc2NC(=O)NC(C)(C)C)c1	0	0	0	0	0	0	16	0	5	0	23	0	0	0	0	0	0	0	0	0
Nc1nc(N)c2nc(-c3ccccc3)[nH]c2n1 [SKF-12778]	10	66	0	26	24	10	11	0	9	0	0	0	9	9	18	0	15	1	8	10
